An excerpt weighted towards active compounds, which were near 12% of everything screened.
WT yeast gro inh: growth inhibition of WT yeast, mitochondrial fusion screen; mitochondrial fusion phenotypic screen, WT strain; inhibition, % at 10 µM; 2.1% of 190,000 active; AID 1362; in the data active = inhibition above about 58%; tested in S. cerevisiae
Ins promoter up: MIN6 insulin promoter up-regulation; 0.3% of 190,000 active; MIN6 insulin promoter-GFP reporter, high-content imaging; hits give high values; z-score at 5 µM;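 active = z-score above 3 at 5 µM with at least 500 cells counted in the well; inconclusive = wells under 500 cells, flagged as cytotoxic or low count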
Cl transport mod: KCC2 (human) Cl- transport modulation | Q9H2X9 | KCC2 cells, thallium flux FluoZin-2 fluorescence | 2.2% of 190,000 active | AID 1456 | B-score of Tl+ flux slope (higher = more flux/activation; lower = inhibition) at 10 µM;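 active = thallium flux slope and its plate-corrected score both differing from the plate sample mean at a set confidence after two filtering rounds, in either direction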;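 also: slope of fluorescence scaled to starting intensity during 10 to 20 s after thallium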
ROMK primary: modulates human ROMK potassium channel activity; Tet-inducible ROMK, thallium flux fluorescence; actives lie on both sides; B-score at 10 µM; 2% of 130,000 active; AID 1918;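 active = signal ratio slope over the read window, or its plate-corrected B-score, at least 3 SD from the plate mean, either direction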;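 also: B-score of the F/F0 ratio slope over 7 to 12 s after thallium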
Target sequence (P48048 whole entry, looked up): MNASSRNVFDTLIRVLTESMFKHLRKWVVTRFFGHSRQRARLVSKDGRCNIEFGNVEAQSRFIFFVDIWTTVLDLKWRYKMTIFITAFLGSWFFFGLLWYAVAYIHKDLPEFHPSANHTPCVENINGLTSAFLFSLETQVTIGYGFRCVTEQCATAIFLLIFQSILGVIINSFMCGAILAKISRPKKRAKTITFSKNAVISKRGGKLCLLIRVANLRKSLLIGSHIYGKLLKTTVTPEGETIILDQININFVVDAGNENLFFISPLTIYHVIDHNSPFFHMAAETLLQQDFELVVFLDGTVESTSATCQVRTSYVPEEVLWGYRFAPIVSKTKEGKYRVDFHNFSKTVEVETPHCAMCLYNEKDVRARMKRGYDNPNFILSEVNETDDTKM
L major viab: Leishmania major promastigote growth inhibition. Leishmania major promastigotes, resazurin fluorescence viability. inhibition, % at 10 µM. 9% of 200,000 active. AID 1063; in the data active = inhibition above about 50%;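 also: promastigotes grown with compound for 44 hours at 28 °C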
INS promoter inh: TRM-6 insulin promoter activity inhibition. AID 1273. TRM-6 cells (human fetal islet line), insulin promoter-eGFP reporter, imaging; reporter expression induced with tamoxifen. inhibition, % at 2 µM. 0.9% of 130,000 active;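 active = inhibition above the mean plus 3 SD, with well images judged a real hit on visual review, cut at about 60% in these data, passing the limit was not always enough; inconclusive = inhibition over the cutoff but images rejected on review; inactive = inhibition not above the cutoff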
Each line names hits and unclear results; the compound was inactive in the other large screens.

Cc1cc(C)cc(C(=O)/C=C2\NC(=O)CS2)c1	Cl transport mod 6.44 (no result: ROMK primary, INS promoter inh)
Cn1nnc2c(sc3nc(N4CCOCC4)c4c(c32)CCCC4)c1=O	none (no result: INS promoter inh)
CCO[C@H]1OC(C(=O)NCc2ccccc2)=C[C@@H](c2ccc(C(F)(F)F)cc2)[C@@H]1CCCO	L major viab 53.2 (no result: ROMK primary, INS promoter inh)
OC(CNc1ccccc1)COc1ccc(OCC(O)CNc2ccccc2)cc1 (centres undefined)	L major viab 65.9 (no result: ROMK primary)
CCOC(=O)C1(CCOc2ccccc2)CCN(Cc2ccc3nonc3c2)CC1	WT yeast gro inh 62.4, L major viab 92.2 (no result: Ins promoter up)
Cc1ccc(C)c(OCCCNC2CCCC2)c1C	L major viab 97
COP(=O)(OC)C(Nc1ccc([N+](=O)[O-])cc1)c1ccccc1 (centres undefined)	none (no result: WT yeast gro inh, ROMK primary, L major viab, INS promoter inh)
CC(C)OC(=O)CSc1nc(C(C)C)nc2ccccc12	none
CCOC(=O)CNNC(=O)Nc1ccc(Cl)c(Cl)c1	INS promoter inh 75.0
Cc1cccc(/C=C(\c2nc3ccccc3[nH]2)S(=O)(=O)c2ccccc2)c1	L major viab 100 (no result: ROMK primary)
O=C(N/C(=C/c1cn(-c2ccccc2)nc1-c1ccccc1)C(=O)N1CCOCC1)c1ccccc1	none (no result: ROMK primary, INS promoter inh)
Cc1ccc(CNC(=O)CN(c2cccc([N+](=O)[O-])c2)S(=O)(=O)c2ccccc2)cc1	L major viab 97
Cc1nn(C)cc1CNC(=O)c1cnn2c1NC(c1ccc(Br)cc1)CC2C(F)(F)F (centres undefined)	none (no result: ROMK primary)
COc1ccc(C2(CCN)CC(C)N(C)CC2C)cc1 (centres undefined)	none (no result: ROMK primary)
c1ccc2c(c1)OCC(c1nn3c(Cn4nnc5ccccc54)nnc3s1)O2 (centres undefined)	none (no result: ROMK primary)
COc1cccc(NC(=O)c2ccccc2-c2nc(-c3cccc(C)c3)no2)c1	none (no result: Cl transport mod)
Nc1ccc2c(c1)COc1ccccc1O2	none (no result: ROMK primary)
CC1(C)Cc2c(sc3[nH]c(=S)n(Cc4ccco4)c(=O)c23)CO1	Cl transport mod 9 (no result: Ins promoter up)
Cc1c(C(C)O)nnn1-c1nonc1N (centres undefined)	none (no result: Cl transport mod)
NC(=O)COC(=O)c1ccccc1OCc1ccc(Cl)cc1	none (no result: INS promoter inh)
c1ccc(NCc2nc(-c3ccccc3)no2)cc1	INS promoter inh 80 (no result: ROMK primary)
CCOc1ccc(NC(=O)c2ccc(C#CC(C)(C)O)cc2)cc1	none (no result: Cl transport mod, ROMK primary)
CC(=O)NC1C(=O)N(CCc2ccccc2)c2ccc(Br)cc21 (centres undefined)	INS promoter inh 72 (no result: Cl transport mod)
CC(C)(C)CC(C)(C)NCC(O)COc1ccc2c(c1)CCC2 (centres undefined)	L major viab 100 (no result: WT yeast gro inh, Ins promoter up, ROMK primary)
Cc1ccc(N(CC(O)CN2CCCC2)S(=O)(=O)c2ccc(C)cc2)cc1 (centres undefined)	none (no result: Cl transport mod, INS promoter inh)
CC(C)CN(C(=O)c1nn(C)c(=O)c2ccccc12)c1nc2ccccc2s1	WT yeast gro inh 67, L major viab 52 (no result: Cl transport mod)
Cc1cc(Cl)c(S(=O)(=O)N2CCCCCC2)cc1OCC(=O)NC1CCCCC1	L major viab 96.0
Cc1onc(-c2ccccc2)c1C(=O)NC(=S)Nc1sc2c(c1C#N)CCCC2	Cl transport mod 23 (no result: Ins promoter up, ROMK primary, INS promoter inh)
CSc1cccc(NC(=O)CSc2ccc(C)cc2)c1	none (no result: Ins promoter up, Cl transport mod)
Cc1ccc2nc(/C(C#N)=C\c3cc(C)n(-c4cccc([N+](=O)[O-])c4)c3C)[nH]c2c1	L major viab 85 (no result: Cl transport mod)
CCCCN(C)Cc1c(O)ccc2c(-c3ccccc3)cc(=O)oc12	L major viab 65 (no result: ROMK primary)
COc1c(F)c(F)c(C(=O)Nc2ccccc2N2CCN(C(=O)C(C)C)CC2)c(F)c1F	L major viab 51
OCCN1CCN(CCCN2c3ccccc3Sc3ccc(C(F)(F)F)cc32)CC1	L major viab 87 (no result: Ins promoter up, ROMK primary)
Cc1occc1C(=O)NNC(=O)c1ccc(Br)o1	none (no result: INS promoter inh)
COc1ccccc1CNC(=O)C1CC(c2ccccc2F)=NO1 (centres undefined)	none (no result: WT yeast gro inh, ROMK primary, L major viab, INS promoter inh)
CSc1ccccc1C(=O)C1CCCN(Cc2cnn(-c3ccccc3)c2)C1 (centres undefined)	L major viab 73.1 (no result: INS promoter inh)
CCNC(=O)CC1C(=O)N(c2ccc(C)cc2)C(=O)N1CCc1ccc(OC)c(OC)c1 (centres undefined)	none (no result: ROMK primary)
CCOC(=O)c1cc(C(=O)c2ccccc2O)cn2c(=O)c3c(C)c(C)sc3nc12	none (no result: INS promoter inh)
Cc1cc(C(=O)N/N=C/C=C/c2ccccc2)n[nH]1	none (no result: WT yeast gro inh, Ins promoter up, L major viab, INS promoter inh)
CC(=O)c1cn(C)c(=O)c2ccccc12	none (no result: WT yeast gro inh, ROMK primary, L major viab, INS promoter inh)
COc1ccc(C(c2nnnn2CS(=O)(=O)c2ccc(C)cc2)N2CCN(Cc3ccccc3)CC2)cc1 (centres undefined)	L major viab 63 (no result: WT yeast gro inh, Ins promoter up, ROMK primary)
Cc1cc(N2C(=O)C3C4c5ccccc5C(c5ccccc54)C3C2=O)no1 (centres undefined)	none (no result: ROMK primary)
Cc1c(Cl)c(=O)oc2cc(OCC(=O)NCc3cccs3)ccc12	L major viab 62.3 (no result: ROMK primary)
COc1ccccc1-n1cc(CN2CCCC(CO)(Cc3cccc(Cl)c3)C2)cn1 (centres undefined)	none (no result: ROMK primary, INS promoter inh)
Cc1cc(C)cc(NC(=O)COc2ccc3c(C)c(Cc4ccccc4)c(=O)oc3c2)c1	L major viab 93.9 (no result: ROMK primary)
COc1ccc(OC)c(NC(=S)NCCSc2ccc(C)cc2)c1	WT yeast gro inh 66.7
Cc1ccc(Cn2ncc3c(N4CCN(C5CCCC5)CC4)ncnc32)cc1	L major viab 55
COc1ccc(C)cc1-n1nnnc1SCC(=O)NC(=O)NCc1ccco1	none (no result: ROMK primary)
Cc1nc(Sc2ccc(Cl)cc2)c(C#N)c(C)c1[N+](=O)[O-]	none (no result: WT yeast gro inh, ROMK primary, L major viab, INS promoter inh)
O=C(Nc1nc(-c2ccccc2)cs1)c1ccc(S(=O)(=O)N2CCc3ccccc32)cc1	L major viab 99
CC1(c2ccccn2)Nc2ccccc2-c2nc3ccccc3n21 (centres undefined)	L major viab 52.9 (no result: Cl transport mod)
Cc1[nH]c2ccccc2c(=O)c1SC(F)(F)C(F)C(F)(F)F (centres undefined)	none (no result: ROMK primary)
O=C(CSc1nnc(-c2cccs2)o1)OCc1ccccc1	none (no result: Cl transport mod, ROMK primary, L major viab, INS promoter inh)
O=C(NCCn1ccc2ccccc21)c1cccc([N+](=O)[O-])c1	none
O=C(NCCN1CCOCC1)c1cc2cc(Cl)cc(Cl)c2oc1=O	none (no result: WT yeast gro inh, Ins promoter up)
Fc1ccc(Cn2nnnc2CN2CCN(C3CCCCC3)CC2)cc1	L major viab 86.1 (no result: ROMK primary, INS promoter inh)
Cc1onc(-c2ccccc2)c1C(=O)N/N=C/c1ccc([N+](=O)[O-])s1	L major viab 100.3
COc1ccc(Cc2nnc(N=Nc3c(O)[nH]c4ccc(Br)cc34)[nH]c2=O)cc1	none (no result: INS promoter inh)
O=C(OC(C(=O)Nc1ccc([N+](=O)[O-])cc1Br)c1ccccc1)c1ccccc1 (centres undefined)	L major viab 99.8 (no result: Cl transport mod, INS promoter inh)
Cc1cc2n(n1)C(c1ccc(O)cc1)Nc1ccccc1-2 (centres undefined)	none (no result: ROMK primary)
CCNC(=O)NC(=O)COC(=O)CCCSc1nc2ccccc2[nH]1	none (no result: ROMK primary)
CCN1CCN(c2cc(C)c3cc(NC(=S)N4CCCC4)ccc3n2)CC1	none (no result: INS promoter inh)
Cc1ccc(NS(=O)(=O)c2cc(OCC(N)=O)c(C)cc2Cl)cc1C	ROMK primary -3.05 (no result: Ins promoter up)
CC(C)(c1ccccc1)c1ccc(OCC(O)CNC2CCN(Cc3ccccc3)CC2)cc1 (centres undefined)	Ins promoter up inconclusive, L major viab 101
CCCNC(=O)c1ccc(SC)cc1OC	none (no result: ROMK primary, INS promoter inh)
COc1ccc(CC2(CO)CCN(Cc3cccc(OC)c3OC)CC2)cc1	none (no result: INS promoter inh)

High-throughput results deposited in PubChem by several laboratories.
